Dicer processing: inhibitors of Dicer pre-microRNA processing, primary screen, biochemical, cat-ELCCA, chemiluminescence; Endoribonuclease Dicer (Homo sapiens), Q9UPY3; cat-ELCCA pre-miR-21 Dicer processing; hits give high values; z-score at 25 µM; hit rate 6% among 47,000; in the data active means z-score above about 3, passing the limit was not always enough;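 further: higher signal means more uncleaved substrate so more Dicer inhibition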
Numbers stand for hits; - = inactive. The full list was thinned out, with hits kept by preference.

SMILES	Dicer processing
O=C(CSc1nnc(-c2ccccc2)o1)c1ccccc1	-
O=c1[nH]cnc2c1nnn2Cc1ccc(Cl)cc1	-
Clc1ccc(/C=N/Nc2ncc(-c3ccc4c(c3)OCCCO4)s2)cc1	-
O=C(Nc1ccc(O)cc1)c1cc2nc3c(c(C(F)(F)F)n2n1)CCc1ccccc1-3	3.22
Nc1cccc(C(=O)CC2(O)C(=O)Nc3ccc(Cl)cc32)c1 (centres undefined)	12
O=C(CSc1nncn1-c1ccc(OCc2ccccc2)cc1)c1ccc(C(F)(F)F)cc1	-
CCCCSC1=C(C#N)C(=O)NC(c2ccc(O)c(OC)c2)S1 (centres undefined)	3.11
COC(=O)C1=C(O)CSC1=Nc1ccc(OC)cc1	-
COC(=O)c1ccc2c(c1)C1C=CCC1[C@@H](c1ccc(C(=O)O)cc1)N2 (some centres undefined)	-
Cc1cc(C)c(NC(=S)NN=C2CCCCCC2)c(C)c1	-
O=C(O)CCC(=O)Nc1ccc(OC(F)(F)F)cc1Br	-
COc1ccccc1N1C(=O)CC(Nc2ccccc2)C1=O (centres undefined)	-
CCOC(=O)c1ccc2nsnc2c1	-
O=S1(=O)N=C(Nc2nnc(SCc3ccccc3)s2)c2ccccc21	-
COc1ccc(Nc2cc(C)nc3ccc(OC)cc23)cc1	-
CCOc1ccc(C2C(C#N)=C(C)NC3=C2C(=O)CC(c2ccc(Cl)cc2)C3)cc1OC (centres undefined)	-
CC(C)c1ccc(Nc2nnns2)cc1	6.8
COc1ccc2nc(C)c(C(=O)OCCN(C)C)cc2c1	-
CC1=CC(C)C2COC(c3ccccc3O)C1C2C (centres undefined)	-
O=C(Cn1nc(C(F)F)cc1C1CC1)N1CCCC1	3.1
COCCc1nnc2n1N=C(c1ccc(Br)cc1)CS2	-
O=C(O)CCSc1nnc(-c2ccc(Br)cc2)o1	-
CCN(CC)c1ccc(C2C(C(=O)OC(C)C)=C(C)NC3=C2C(=O)CC(C)(C)C3)cc1 (centres undefined)	-
O=C(NCc1ccccc1)N1c2ccccc2Sc2ccccc21	-
Cc1ccc(-c2csc(Nc3ccc(S(N)(=O)=O)cc3)n2)cc1	7.1
SMILES	Dicer processing
CCOC(=O)C1=NNC(C(=O)c2ccccc2)C1c1ccccc1 (centres undefined)	-
Cc1ccc2cccc(NC(=O)c3sc4ccccc4c3Cl)c2n1	-
COC(=O)c1ccc2ncccc2c1	-
O=S(=O)(c1ccccc1)N1CCN(Cc2ccc3c(c2)OCO3)CC1	-
Cc1ccnc(NC(c2ccc(C)s2)c2ccc3cccnc3c2O)c1 (centres undefined)	-
COc1ccc(N2C(=O)C3C(c4ccccc4Cl)OC4(C(=O)c5ccccc5C4=O)C3C2=O)cc1 (centres undefined)	-
O=C(NCC1CCCO1)Nc1cccc(Cl)c1 (centres undefined)	-
N#CCSc1nnc(NC(=O)c2ccccc2)s1	-
O=C1OC2(CCCC2)OC(=O)C1=Cc1ccoc1	3.46
CCOC(=O)N1CCN(C(=O)c2ccc([N+](=O)[O-])o2)CC1	3.51
O=C(Nc1ccccc1C(F)(F)F)c1ccc2c(c1)CCO2	-
COc1ccc(Oc2c(C(F)(F)F)oc3c(CN4CCCCC4)c(O)ccc3c2=O)cc1	-
CCOc1cc(C2C(C(=O)OC)=C(C)NC3=C2C(=O)CC(c2ccc(Cl)cc2)C3)ccc1O (centres undefined)	-
Cc1ccc(NC(=O)CCC(=O)O)cc1	-
O=C(O)c1cccnc1C(=O)O	-
Cc1ccc(-c2cnc(NCc3cc(Cl)ccc3O)n2C)cc1C	-
COc1cc(C2c3c(oc4ccccc4c3=O)C(=O)N2Cc2ccc3c(c2)OCO3)ccc1O (centres undefined)	-
O=c1[nH]c(=O)n(C2O[C@H](CO)[C@@H](O)[C@H]2O)cc1Br (some centres undefined)	-
O=C(Nc1ccccc1)c1cc2ccccc2o1	-
O=C(CSc1nnnn1-c1ccc(F)cc1)Nc1ccc2c(c1)OCO2	-
Cc1cc(C)c2c(n1)sc1c(SCc3ccc(F)cc3)ncnc12	-
O=c1n(Cc2ccc(F)cc2)nc2n1-c1ccccc1SC2	-
Cc1cc2n(n1)C(c1ccc(O)cc1)Nc1c(C)cccc1-2 (centres undefined)	4.8
CCOC(=O)c1c(-c2ccc(Br)cc2)csc1NC(=O)c1cccs1	-
CC(C)(C)NC(=O)CSc1nnnn1-c1ccc(O)cc1	-
SMILES	Dicer processing
Cc1c(-c2ccc(-c3ccccc3F)cc2)nc2ccc(F)cc2c1C(=O)O	-
OC1=CONN1c1cccc2ncccc12	3.24
CCN(CC)C(=O)C1Sc2nnc(-c3ccccc3)n2NC1c1ccc(F)cc1 (centres undefined)	-
CCOC(=O)c1oc2cccc(OC(C)=O)c2c1C	5.7
OCCCc1nc2ccccc2n1CCCCOc1ccc(Cl)cc1	6.1
CCOC(=O)C1=C(c2ccccc2)N=C2SCC(=O)N2C1c1ccc(OCC)cc1 (centres undefined)	-
c1ccc(-c2c(-c3ccccc3)n(Cc3ccco3)c3ncnc(NCc4ccco4)c23)cc1	-
Cc1cc(Nc2ccc(F)cc2F)nc(SCc2c(Cl)cccc2Cl)n1	-
